Biological target: Shiga toxin 2 (Escherichia coli O157:H7) (UniProt P09385+P09386)
Assay: E. coli 0.157:H7 Shiga Toxin SOP - stx2 screening assay
Type: functional
Set-up: scale not given: direction of the effect not stated beside the values
Conditions: 30 µM

Row | SMILES | Percent Effect [%]
1 | Cc1ccc(C(=O)N2CCN(CCC(C)(C)C)CC2)c(=O)[nH]1 | 1.57
2 | Cc1ccc(N2CCN(C(=O)COc3ccccc3)CC2)nn1 | -66.5
3 | CC(C)c1nnc2ccc(N3CCC(C(N)=O)CC3)nn12 | -20.5
4 | CC(C)c1nnc2ccc(N3CCC(C(=O)Nc4nccs4)CC3)nn12 | -32.8
5 | CCc1ccc(CCC(=O)N2CCOCC2c2ncon2)cc1 (stereo not given) | 20.7
6 | CC(C)COCC(NC(=O)c1ccccn1)c1ccco1 (stereo not given) | 28
7 | Cc1cccc(COC[C@@H]2CC[C@H]3[C@H](CCN3Cc3ccco3)O2)n1 | -16.8
8 | O=C(CN1CCC(c2cccc(F)c2)C1)NCC(F)(F)F (stereo not given) | 2.95
9 | O=C(Cn1ccc2ccc(Br)cc21)NCc1ccc(C(=O)O)cc1 | -5.49
10 | COc1c(C(=O)NCc2cccnc2)nnn1Cc1ccc(C)cc1 | -4.95
11 | O=C(O)c1cc(S(=O)(=O)N2CCOc3ccccc32)ccc1F | -3.29
12 | O=C(NCCN1CCCCC1)c1nc2ccccc2c(=O)[nH]1 | -53.5
13 | CCCS(=O)(=O)Nc1ccc2c(c1)OCC(C)(C)C(=O)N2C | -2.5
14 | Cn1cc(C(=O)N2C[C@@H]3COC[C@]3(COCc3cccnc3)C2)cn1 | -6.37
15 | CCc1nc(C2CCCN2CC(=O)Nc2nncs2)no1 (stereo not given) | 2.9
16 | O=C1CC(c2cccnc2)C2(CCN(S(=O)(=O)C3CC3)CC2)N1 (stereo not given) | 4.96
17 | c1ccc2oc(CCCN3CCOC(Cn4cccn4)C3)nc2c1 (stereo not given) | -3.52
18 | CN(C(=O)c1ccccc1Cl)C1CCN(c2ccccn2)CC1 | 19.1
19 | Cc1nc(C)n(CC2CCCN2CC(=O)Nc2cc(C(C)C)no2)n1 (stereo not given) | 27.8
20 | Fc1cc(CNCc2ccc3c(c2)CCO3)ccc1N1CCOCC1 | -16.1

— ChEMBL document CHEMBL3988442, “University of Dundee, Small-Polar-MMV Screening Library” (2021)
